Laboratory results: PubChem BioAssay
Calls of active or inactive are those of the source.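 Rule for the calls, unless noted: active = inhibition at or above 50% at 10 µM; inactive = inhibition below 50%.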

Experiments:
[1] = inhibitors of TNFa-induced NFkB p65 translocation, primary screen, imaging, HUVEC, MLSMR starter and 10KST1 sets (AID 438;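 active = inhibition above 20% together with a positive visual image hit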;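 note: compound added about 3h40 before a 20 min TNFalpha stimulation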;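 for inhibition: signal is the nuclear over cytoplasmic p65 intensity ratio per well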); conditions: HUVEC TNFa-induced p65 nuclear translocation; cell count: measured here: nuclei count (cytotoxicity indicator), at 2.08 µM; inhibition: at 2 µM, stronger effect = higher value, 0% TNFa-plus-vehicle, 100% no-TNFa wells
[2] = inhibitors of mutant huntingtin aggregation, primary screen, imaging, exon1htt(103Q)mCFP cells, high-content imaging (AID 483;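 active = visual image review flags a hit and inhibition of aggregation exceeds 20%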;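 note: compound exposure lasted 3 days before fixation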;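 for nuclei count: percent of the per-plate median nuclei count of sample wells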); conditions: exon1htt(103Q)mCFP cell line, aggregate imaging, at 2 µM; inhibition of aggregation: stronger effect = higher value; nuclei count: measured here: cell count, toxicity
[3] = inhibitors of E-selectin induction by TNFa, primary screen, imaging, HUVEC, immunofluorescence, MLSMR starter and 10KST1 sets (AID 487;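 active = visually confirmed hit in the image check and inhibition above 20%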;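 for inhibition: signal is fraction of cell area covered by stained E-selectin grains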;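 for nuclei count: 100% = median nuclei count of all wells on the same plate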); conditions: HUVEC TNFalpha-induced E-selectin immunofluorescence imaging, at 2 µM; inhibition: stronger effect = higher value; nuclei count: measured here: cell number, toxicity
[4] = target: Voltage-gated potassium channel subunit beta-2 (Rattus norvegicus) (UniProt P62483); experiment: KvBeta enzyme negative modulators, primary screen, biochemical, NADPH fluorescence (AID 622;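 active = fluorescence slope higher than the sample average by over 3 SD, cut at about -0.22 in these data, passing the limit was not always enough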;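 note: slope of raw intensity against log time taken from 70 to 1610 s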); conditions: recombinant KvBeta, 4-cyanobenzaldehyde reduction, at 10 µM, stronger effect = higher value
Voltage-gated potassium channel subunit beta-2 (Rattus norvegicus), sequence (P62483 whole entry, looked up): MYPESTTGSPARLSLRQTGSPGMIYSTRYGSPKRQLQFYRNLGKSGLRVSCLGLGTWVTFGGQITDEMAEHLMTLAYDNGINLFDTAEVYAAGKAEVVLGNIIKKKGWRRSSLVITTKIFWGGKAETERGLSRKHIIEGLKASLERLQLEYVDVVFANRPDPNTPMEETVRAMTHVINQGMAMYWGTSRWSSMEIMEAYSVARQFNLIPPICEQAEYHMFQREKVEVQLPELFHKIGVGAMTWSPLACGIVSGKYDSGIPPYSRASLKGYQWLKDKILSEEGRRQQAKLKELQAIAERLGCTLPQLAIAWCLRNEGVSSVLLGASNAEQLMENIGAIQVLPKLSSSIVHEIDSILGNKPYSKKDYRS

[5] = target: Voltage-gated potassium channel subunit beta-2 (Rattus norvegicus) (UniProt P62483); experiment: KvBeta positive modulators, primary screen, biochemical, NADPH fluorescence (AID 623;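 active = NADPH fluorescence slope more negative than the mean of all samples by about 3 SD, 99.7% confidence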;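 note: fluorescence intensity change per second fitted from 20 to 320 s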); conditions: Recombinant KvBeta, NADPH fluorescence decrease slope, 10 min; at 10 µM; stronger effect = lower value
[6] = target: Alpha-2C adrenergic receptor (Homo sapiens) (UniProt P18825); experiment: modulators of alpha2C/GIRK thallium flux, primary screen, cell-based, HEK293 alpha2C/GIRK1/2 (AID 624;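 active = fluorescence slope after compound addition differing from the mean of all screened samples at 99.7% confidence, in either direction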;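 note: slope of fluorescence ratio to pre-addition baseline per second over 15 to 24 s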); conditions: thallium flux BTC fluorescence, at 10 µM, actives lie on both sides
Alpha-2C adrenergic receptor (Homo sapiens), sequence (P18825 whole entry, looked up): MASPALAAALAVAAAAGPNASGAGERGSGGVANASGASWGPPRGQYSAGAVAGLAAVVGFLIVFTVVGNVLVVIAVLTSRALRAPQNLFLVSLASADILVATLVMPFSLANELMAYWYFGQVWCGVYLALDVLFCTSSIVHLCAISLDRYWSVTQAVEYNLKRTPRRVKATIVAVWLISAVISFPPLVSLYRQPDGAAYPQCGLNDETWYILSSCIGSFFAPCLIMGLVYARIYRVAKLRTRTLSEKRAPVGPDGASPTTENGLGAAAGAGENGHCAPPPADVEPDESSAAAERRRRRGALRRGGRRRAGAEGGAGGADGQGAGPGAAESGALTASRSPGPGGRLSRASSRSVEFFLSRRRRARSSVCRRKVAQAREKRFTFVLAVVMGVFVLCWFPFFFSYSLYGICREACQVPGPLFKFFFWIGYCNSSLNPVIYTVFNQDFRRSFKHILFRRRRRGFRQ

[7] = inhibitors of Sendai virus-induced IRF3 signaling, primary screen, TLR/RLR signaling modifier project, cell-based, Sendai virus stimulus, luciferase, 10K MLSCN set (AID 602276); conditions: HEK293 RL24 IRF3 luciferase reporter, at 10 µM, stronger effect = higher value;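 note: firefly luciferase from ISG56 promoter only with Renilla not read in this screen; 0% = Sendai virus plus DMSO and 100% = medium plus DMSO without virus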
[8] = inhibitors of poly I:C-induced TLR3 signaling, primary screen, cell-based, poly I:C stimulus, luciferase, 10K MLSCN set (AID 602277;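 active = inhibition of the reporter signal at or above 50%; inactive = inhibition below 50%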); conditions: HEK293-TLR3 RL24 IRF3 luciferase reporter, at 10 µM, stronger effect = higher value

Structure (SMILES) | cell count [1] | inhibition [1] | inhibition of aggregation [2] | nuclei count [2] | inhibition [3] | nuclei count [3] | fluorescence slope [4] | NADPH fluorescence slope [5] | slope [6] | inhibition [7] | inhibition [8]
O=C(CSc1nnnn1-c1ccccc1)c1cc2ccccc2oc1=O | 788 | -8.3% (inactive) | -9.6% (inactive) | 124% | -39.8% (inactive) | 117% | -0.647 (inactive) | -1.4e-05 (inactive) | 0.00672 (inactive) | 1.78% (inactive) | -14.1% (inactive)
CC1Cc2ccccc2N1S(=O)(=O)c1cccc(C(=O)OCC(=O)NC2CCS(=O)(=O)C2)c1 (stereo not drawn) | 657 | 0.7% (inactive) | 6.3% (inactive) | 103% | -92% (inactive) | 112% | -0.625 (inactive) | -4.3e-05 (inactive) | 0.00343 (inactive) | 20.6% (inactive) | 29.8% (inactive)
CCOc1nc(-c2ccccc2)ccc1-c1noc(-c2ccc(OC)c(OC)c2)n1 | 418 | 11.7% (inactive) | -27.9% (inactive) | 99.7% | -27% (inactive) | 107% | -0.385 (inactive) | 5.6e-06 (inactive) | 0.0092 (inactive) | 8.22% (inactive) | 9.49% (inactive)
Cc1cccc(C2CC(c3ccc(Br)cc3)Nc3nc(N)nn32)c1 (stereo not drawn) | 683 | -15.7% (inactive) | -3% (inactive) | 95.1% | -5.8% (inactive) | 105% | -0.443 (inactive) | -5.3e-05 (inactive) | 0.00633 (inactive) | 20.8% (inactive) | 25.1% (inactive)
COc1ccc(-c2cc(O)cc(O)c2)cc1 | 397 | -10.3% (inactive) | -11% (inactive) | 103% | -25% (inactive) | 98.8% | -0.49 (inactive) | -7.1e-05 (inactive) | 0.00555 (inactive) | -15.5% (inactive) | -88.2% (inactive)
CCN(CC)CCCn1c(=S)[nH]c2cc(Cl)ccc2c1=O | 353 | -0.2% (inactive) | 7.4% (inactive) | 100% | 6.9% (inactive) | 97.4% | -0.514 (inactive) | -0.000206 (active) | 0.00373 (inactive) | 12.1% (inactive) | 21.3% (inactive)
CC(=O)Nc1c(-c2ccc(F)cc2)nc2ccccn12 | 516 | -4.7% (inactive) | 16.5% (inactive) | 104% | -6.5% (inactive) | 88% | -0.551 (inactive) | 9e-06 (inactive) | 0.00637 (inactive) | 11.8% (inactive) | 4.82% (inactive)
C=CCn1c(SCC(=O)Nc2ccccc2OC)nnc1-c1ccccn1 | 684 | 9.1% (inactive) | 32.8% (inactive) | 65.8% | -6.9% (inactive) | 113% | -0.344 (inactive) | -2.6e-05 (inactive) | 0.0051 (inactive) | 7.11% (inactive) | 18.2% (inactive)
CCC(C)(C)n1nnnc1C(c1cc2cc(C)ccc2[nH]c1=O)N1CCCC1 (stereo not drawn) | 353 | 4.2% (inactive) | -27.7% (inactive) | 103% | -273% (inactive) | 110% | -0.43 (inactive) | 2.7e-05 (inactive) | 0.00689 (inactive) | 13.6% (inactive) | 28.7% (inactive)
CCN(C(=O)c1cc(Cl)ccc1OC)c1ccccc1 | 354 | 5.3% (inactive) | -20.6% (inactive) | 100% | -7.9% (inactive) | 118% | -0.447 (inactive) | -4.1e-05 (inactive) | 0.00295 (inactive) | 14.3% (inactive) | 48.8% (inactive)
CCOc1ccc2ccccc2c1C(=O)N1CCN(c2ccccc2)CC1 | 287 | -3% (inactive) | 41.9% (inactive) | 15.6% | 44.7% (inactive) | 64.1% | -0.423 (inactive) | -1.3e-05 (inactive) | 0.0036 (inactive) | 46.4% (inactive) | 56.3% (active)
CC1CN(C(=O)c2cc3cc(Cl)cc(Cl)c3oc2=O)CC(C)O1 (stereo not drawn) | 365 | 5.6% (inactive) | 1% (inactive) | 104% | -24.5% (inactive) | 100% | -0.474 (inactive) | -4.7e-06 (inactive) | 0.00693 (inactive) | 11.6% (inactive) | 23.5% (inactive)
O=C(O)c1ccc(COc2ccc(Cl)cc2)o1 | 262 | -3.3% (inactive) | 10.6% (inactive) | 81% | -24% (inactive) | 88.3% | -0.49 (inactive) | -3e-05 (inactive) | 0.00685 (inactive) | -14.7% (inactive) | -60.9% (inactive)
COc1ccc(CCNC(=O)c2ccc(N3CCCC3=O)cc2)cc1OC | 472 | -19% (inactive) | 43.9% (active) | 62.2% | -26% (inactive) | 89.1% | -0.453 (inactive) | -0.000105 (inactive) | 0.00604 (inactive) | 8.09% (inactive) | 20.6% (inactive)
CN(C)CCCOC(=O)CCc1ccccc1 | 317 | -11.5% (inactive) | 4.5% (inactive) | 95.6% | -26.3% (inactive) | 111% | -0.312 (inactive) | -3.9e-05 (inactive) | 0.00462 (inactive) | -0.368% (inactive) | 5.94% (inactive)
O=C(CN1CCN(Cc2ccccc2F)C1=O)NCc1cccnc1 | 674 | -9.2% (inactive) | 18.1% (inactive) | 93.5% | -69.2% (inactive) | 115% | -0.502 (inactive) | 2.9e-05 (inactive) | 0.00712 (inactive) | 7.76% (inactive) | 7.56% (inactive)
O=S(=O)(NCC1CCCO1)c1ccc2c(c1)OCCO2 (stereo not drawn) | 311 | -5.5% (inactive) | -1% (inactive) | 122% | -67.1% (inactive) | 120% | -0.469 (inactive) | -9.9e-06 (inactive) | 0.00518 (inactive) | 6.84% (inactive) | 7.25% (inactive)
COC(=O)C1C(=O)c2c([nH]c(C(=O)OCCOC(C)C)c2C)CC1C (stereo not drawn) | 304 | -3.3% (inactive) | -11.8% (inactive) | 112% | -46.9% (inactive) | 117% | -0.393 (inactive) | -5.7e-05 (inactive) | 0.00401 (inactive) | -33.4% (inactive) | -43.7% (inactive)
COc1ccc(N2CCN(c3oc(COc4ccccc4Cl)nc3C#N)CC2)cc1 | 451 | 14.6% (inactive) | 5.4% (inactive) | 95.5% | -33.4% (inactive) | 104% | -0.438 (inactive) | -0.000162 (inactive) | 0.00642 (inactive) | 2.05% (inactive) | 15.7% (inactive)
CC1CCc2nn(CC(=O)NCc3ccc4c(c3)OCO4)cc2C1 (stereo not drawn) | 673 | -6.1% (inactive) | 1.1% (inactive) | 103% | -80.8% (inactive) | 124% | -0.506 (inactive) | -2.4e-05 (inactive) | 0.00628 (inactive) | 7.66% (inactive) | 18% (inactive)
CCC1(c2ccc(F)cc2)NC(=O)N(CC(=O)c2ccc[nH]2)C1=O (stereo not drawn) | 556 | -20.6% (inactive) | 6.8% (inactive) | 99.9% | -36.7% (inactive) | 114% | -0.419 (inactive) | -4.1e-05 (inactive) | 0.00348 (inactive) | 4.26% (inactive) | 27% (inactive)
CC1(C)CC(=O)CC(C2(O)C(=O)N(Cc3ccccc3)c3ccccc32)O1 (stereo not drawn) | 500 | -2.4% (inactive) | -3.9% (inactive) | 82.2% | -9.4% (inactive) | 120% | -0.548 (inactive) | 1.3e-05 (inactive) | 0.00527 (inactive) | -9.58% (inactive) | -5.31% (inactive)
Cc1cc(NC(=O)c2cnn3c(C(F)F)cc(C4CC4)nc23)no1 | 747 | -3.3% (inactive) | 23% (inactive) | 100% | 27.3% (inactive) | 98.5% | -0.486 (inactive) | -3.5e-05 (inactive) | 0.00638 (inactive) | 9.48% (inactive) | 19.3% (inactive)
COc1ccc(C2C(C(=O)N3CCCC3)c3cc(OC)c(OC)cc3C(=O)N2C)cc1 (stereo not drawn) | 583 | -21.8% (inactive) | 7.8% (inactive) | 111% | -71.5% (inactive) | 115% | -0.544 (inactive) | -5.3e-05 (inactive) | 0.00513 (inactive) | 3.19% (inactive) | 12.2% (inactive)
NC(=O)c1sc2nc3c(c(-c4ccco4)c2c1N)CCC3 | 365 | 5.8% (inactive) | 1.6% (inactive) | 87.8% | -32.2% (inactive) | 121% | -0.366 (inactive) | -6.5e-05 (inactive) | 0.00352 (inactive) | 16.4% (inactive) | -2.19% (inactive)
COc1ccccc1NC(=O)C(C)NS(=O)(=O)c1ccc(F)cc1 (stereo not drawn) | 331 | 2.8% (inactive) | -6.8% (inactive) | 108% | -22.4% (inactive) | 100% | -0.476 (inactive) | -3.4e-05 (inactive) | 0.00634 (inactive) | 3.7% (inactive) | 46.5% (inactive)
Cc1cc(-c2ccccc2)c(C#N)c(N)n1 | 331 | -6.4% (inactive) | -10.4% (inactive) | 94.7% | -11.3% (inactive) | 115% | -0.394 (inactive) | -6.4e-07 (inactive) | 0.00466 (inactive) | 18.7% (inactive) | 34.2% (inactive)
O=C(O)c1cccc(NC(=O)C23CC4CC(C2)CC(n2cnc(Cl)n2)(C4)C3)c1 | 571 | -24.4% (inactive) | -15.8% (inactive) | 108% | -14.3% (inactive) | 115% | -0.506 (inactive) | -1.2e-05 (inactive) | 0.00606 (inactive) | 9.34% (inactive) | 17.3% (inactive)
